Measured values taken from PubChem BioAssay (Tox21).
Inconclusive results are not listed. Calls of active or inactive are those of the source. Unless noted, the call rests on the fitted dose curve; in most records, active means well fitted curve in the direction sought with a large enough effect in the repeat runs; inconclusive means weak or mixed curves; inactive means no such curve, though single readings can be large; an effect the other way counts as inactive or inconclusive.

Experiments:
[1] = qHTS assay to identify small molecule agonists of the RXR signaling pathway - cell viability counter screen (AID 1159529);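 further: HEK 293T cells carrying an RXR-alpha UAS beta-lactamase reporter; nearly all actives have a fitted effect of over 50% in size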
In short: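 Counter screen: CellTiter-Glo luminescence. Cells: RXR-alpha-UAS-bla HEK 293T. Medium: 2% charcoal-stripped FBS. Treatment: 16 h, 37 C. Reagent incubation: 30 min, RT.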

[2] = qHTS assay to identify small molecule antagonists of the retinoid acid receptor (RAR) signaling pathway - cell viability counter screen (AID 1159551); further: nearly all actives have a fitted effect of over 35% in size
In short: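 Following overnight attachment, C3RL4 reporter cells received DMSO-dissolved compounds and then retinol (1 uM final). Six hours later at 37 C, ATP content was measured by CellTiter-Glo luminescence.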

[3] = qHTS assay to identify small molecule antagonists of the retinoic acid receptor (RAR) signaling pathway (AID 1159552; further: nearly all actives have a fitted effect of over 50% in size)
In short: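 Antagonism of retinol-induced RARE reporter activity was measured in C3RL4 cells. Exposure to compounds and 1 uM final retinol lasted 6 hr at 37 C, with luminescence as endpoint.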

[4] = qHTS assay to identify small molecule agonists of the retinoic acid receptor (RAR) signaling pathway (AID 1159553)
In short: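 Cell line C3RL4, RARE luciferase reporter. Treatment: compounds in DMSO, 6 hr, 37 C, 5% CO2, after overnight plating. Detection: luminescence, 30 min RT after reagent.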

[5] = qHTS assay to identify small molecule antagonists of the estrogen related receptor (ERR) signaling pathway from Tox21 library - cell viability counter screen (AID 1224834); further: nearly all actives have a fitted effect of over 30% in size
In short: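 Viability readout (CellTiter-Fluor fluorescence, 30 min at 37 C) multiplexed with the ERR assay; cells treated 17.5 h at 37 C with compounds delivered in DMSO.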

[6] = target: Luciferin 4-monooxygenase (Photinus pyralis) (UniProt P08659); assay: qHTS assay to identify small molecule inhibitors of firefly luciferase (AID 1224835); further: nearly all actives have a fitted effect of over 25% in size
In short: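 Inhibition of purified Photinus luciferase is measured by luminescence. Substrate levels (D-luciferin, ATP) sit at their KM values. Each compound is tested in a concentration series.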

[7] = qHTS assay to identify small molecule agonists of the constitutive androstane receptor (CAR) signaling pathway - cell viability counter screen (AID 1224836); further: nearly all actives have a fitted effect of over 45% in size
In short: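 Double-stable HepG2 hepatoma cells (hCAR plus CYP2B6-2.2kb) are treated for 23 h at 37 C with test compounds in 15-point concentration series. PK11195 at 0.75 uM final is co-added. Cell viability is quantified by CellTiter-Fluor.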

[8] = qHTS assay to identify small molecule antagonists of the constitutive androstane receptor (CAR) signaling pathway - cell viability counter screen (AID 1224837); further: nearly all actives have a fitted effect of over 45% in size
In short: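 Fluorescence from CellTiter-Fluor served as the viability signal. Human hepatoma HepG2 cells stably bearing hCAR and CYP2B6-2.2kb received compound plus CITCO (50 nM final) for 23 hr.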

[9] = target: Nuclear receptor subfamily 1 group I member 3 (Homo sapiens) (UniProt Q14994); assay: qHTS assay to identify small molecule antagonists of the constitutive androstane receptor (CAR) signaling pathway (AID 1224838);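 further: HepG2 cells stably expressing hCAR with CYP2B6 luciferase reporter stimulated by CITCO; nearly all actives have a fitted effect of over 40% in size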
In short: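 Quantitative HTS in double-stable HepG2-CYP2B6-hCAR cells. After 4 h plating, cells get compound (15 concentrations) and CITCO at 50 nM final, incubate 24 h at 37 C, then ONE-Glo luminescence is read.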

[10] = target: Nuclear receptor subfamily 1 group I member 3 (Homo sapiens) (UniProt Q14994); assay: qHTS assay to identify small molecule agonists of the constitutive androstane receptor (CAR) signaling pathway (AID 1224839); further: nearly all actives have a fitted effect of over 15% in size; further: potency means the concentration at half of the fitted maximal effect;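 on activation: HepG2 cells stably carrying human CAR and a CYP2B6 luciferase reporter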
In short: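 Readout: firefly luciferase luminescence via ONE-Glo. System: HepG2 double-stable for hCAR and CYP2B6-2.2kb. Conditions: 15-point compound titration, PK11195 at 0.75 uM final, 24 h incubation.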

[11] = qHTS assay to identify small molecule antagonists of the estrogen related receptor signaling pathway with the pleiotropic PPARgamma coactivator (PGC) from Tox21 10K library - cell viability counter screen (AID 1224840; active means well fitted cell-killing curve with a large enough effect in the repeat runs, not every such curve was filed as active; further: nearly all actives have a fitted effect of over 40% in size)
In short: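 Compounds in DMSO, alongside positive and negative controls, were pinned onto PGC/ERR cells (2,000 per well). Exposure lasted 17.5 hours at 37 C, followed by a 30-minute CellTiter-Fluor incubation and fluorescence reading.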

[12] = qHTS assay to identify small molecule agonists of the hypoxia (HIF-1) signaling pathway - cell viability counter screen (AID 1224844; calls by dose curve; further: nearly all actives have a fitted effect of over 50% in size)
In short: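 Luminescent ATP content (CellTiter-Glo, 30 min, room temperature) served as the viability measure in HRE-bla ME-180 cells exposed to compounds for 17 hrs in low-serum medium (0.5% dialyzed FBS).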

[13] = qHTS assay to identify small molecule agonists of H2AX (AID 1224845; active means well fitted activation curve with a large enough effect in the signal ratio in the repeat runs, not every such curve was filed as active; the % refers to the signal ratio)
In short: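 Phospho-H2AX Ser139 measured by HTRF (ex 320 nm; em 665 and 620 nm) after 24 hr antibody incubation. Compounds, 15 concentrations, 0.76% DMSO, were applied to CHO-K1 cells for 3hr at 37C before lysis.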

[14] = qHTS assay to identify small molecule agonists of H2AX - cell viability counter screen (AID 1224847; calls by dose curve;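 further: wild-type CHO-K1 cells; top concentration of the series differs between compounds; nearly all actives have a fitted effect of over 30% in size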)
In short: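 For this counter screen, overnight-attached CHO-K1 cells received test compounds (15 concentrations, 0.76% DMSO final); 3 hr later at 37C, CellTiter-Glo reagent was added and luminescence recorded after 30 min at room temperature.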

[15] = qHTS RealTime-Glo MT Cell Viability Assay in HepG2 cells - 24 hour (AID 1224867); further: nearly all actives have a fitted effect of over 50% in size
In short: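 Viability was tracked continuously by NanoLuc luminescence from prosubstrate reduced by living HepG2 cells, at successive time points over 40 h of compound exposure. Cells with reagent were preincubated 5 h at 37 °C before compound addition.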

[16] = qHTS assay to identify small molecule agonists of the hypoxia (HIF-1) signaling pathway (AID 1224846; active means well fitted activation curve with a large enough effect in the signal ratio in the repeat runs, not every such curve was filed as active; the % refers to the signal ratio)
In short: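 Measured by blue/green FRET after loading CCF4-AM: beta-lactamase expressed from a hypoxia response element in ME-180 cells. Test agents were delivered in DMSO and left 17 hrs; cells had been plated 5 hrs earlier in low-serum (0.5% dialyzed FBS) medium.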

[17] = qHTS assay to identify small molecule antagonists of the estrogen related receptor (ERR) signaling pathway from Tox21 library (AID 1224848); further: nearly all actives have a fitted effect of over 50% in size
In short: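 Reading was by luminescence 30 min after ONE-Glo addition. Before that, ERR cells at 2,000 per well had rested 6 h at 37 C/5% CO2 and then received pin-tooled compounds in DMSO for 18 h at 37 C.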

[18] = qHTS assay to identify small molecule agonists of the estrogen related receptor (ERR) signaling pathway from Tox21 library (AID 1224849; calls by dose curve; further: nearly all actives have a fitted effect of over 15% in size); conditions: ERR reporter cell line, ONE-Glo luciferase, 18 h; at 92.4 µM (top of the series) unless noted
In short: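 We plated ERR reporter cells, waited 6 h, added compounds in DMSO by pin tool and incubated them 18 h at 37 C. ONE-Glo was then added and luminescence read after 30 min.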

[19] = target: Thyrotropin receptor (Homo sapiens) (UniProt P16473); assay: qHTS assay to identify small molecule agonists of the thyroid stimulating hormone receptor (TSHR) signaling pathway (AID 1224843; calls by dose curve; further: nearly all actives have a fitted effect of over 45% in size)
In short: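 HEK293 cells stably bearing the thyrotropin receptor were plated at 800 cells/well and challenged with compound (30 min, RT). Accumulated cAMP was quantified via cAMP-d2 competing for cryptate-tagged antibody.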
On the % scale 0 is the no-effect control and ±100 the full control effect.

Sequence of Thyrotropin receptor (Homo sapiens) (P16473 whole entry, looked up): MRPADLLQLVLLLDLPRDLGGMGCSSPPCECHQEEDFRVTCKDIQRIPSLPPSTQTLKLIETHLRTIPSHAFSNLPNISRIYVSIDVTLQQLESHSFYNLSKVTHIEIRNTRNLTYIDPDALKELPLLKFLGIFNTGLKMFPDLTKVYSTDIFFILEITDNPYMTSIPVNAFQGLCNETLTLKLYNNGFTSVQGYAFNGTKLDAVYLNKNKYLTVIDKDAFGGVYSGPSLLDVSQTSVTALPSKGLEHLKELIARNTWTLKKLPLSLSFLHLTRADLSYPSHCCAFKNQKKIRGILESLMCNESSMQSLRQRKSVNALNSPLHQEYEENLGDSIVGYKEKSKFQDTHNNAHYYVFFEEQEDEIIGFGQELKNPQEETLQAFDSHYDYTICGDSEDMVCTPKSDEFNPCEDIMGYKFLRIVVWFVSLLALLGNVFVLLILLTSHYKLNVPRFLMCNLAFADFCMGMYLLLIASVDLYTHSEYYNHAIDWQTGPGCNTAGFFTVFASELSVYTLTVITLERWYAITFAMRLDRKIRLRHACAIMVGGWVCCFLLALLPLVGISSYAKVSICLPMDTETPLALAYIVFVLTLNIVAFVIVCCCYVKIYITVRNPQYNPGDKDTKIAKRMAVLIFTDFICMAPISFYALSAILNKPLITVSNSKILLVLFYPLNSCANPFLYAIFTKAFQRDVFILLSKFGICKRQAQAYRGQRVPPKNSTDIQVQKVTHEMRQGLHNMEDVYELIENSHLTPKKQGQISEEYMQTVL
Sequence of Nuclear receptor subfamily 1 group I member 3 (Homo sapiens) (Q14994 whole entry, looked up): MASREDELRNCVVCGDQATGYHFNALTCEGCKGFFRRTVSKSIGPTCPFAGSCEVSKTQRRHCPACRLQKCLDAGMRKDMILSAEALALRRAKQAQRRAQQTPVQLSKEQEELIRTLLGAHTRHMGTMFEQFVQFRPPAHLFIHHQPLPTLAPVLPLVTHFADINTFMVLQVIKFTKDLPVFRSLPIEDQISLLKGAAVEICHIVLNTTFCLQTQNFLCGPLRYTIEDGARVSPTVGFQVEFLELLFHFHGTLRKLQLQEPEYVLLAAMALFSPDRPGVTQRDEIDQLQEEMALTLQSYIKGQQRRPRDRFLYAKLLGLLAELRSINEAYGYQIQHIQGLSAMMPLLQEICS
Sequence of Luciferin 4-monooxygenase (Photinus pyralis) (P08659 whole entry, looked up): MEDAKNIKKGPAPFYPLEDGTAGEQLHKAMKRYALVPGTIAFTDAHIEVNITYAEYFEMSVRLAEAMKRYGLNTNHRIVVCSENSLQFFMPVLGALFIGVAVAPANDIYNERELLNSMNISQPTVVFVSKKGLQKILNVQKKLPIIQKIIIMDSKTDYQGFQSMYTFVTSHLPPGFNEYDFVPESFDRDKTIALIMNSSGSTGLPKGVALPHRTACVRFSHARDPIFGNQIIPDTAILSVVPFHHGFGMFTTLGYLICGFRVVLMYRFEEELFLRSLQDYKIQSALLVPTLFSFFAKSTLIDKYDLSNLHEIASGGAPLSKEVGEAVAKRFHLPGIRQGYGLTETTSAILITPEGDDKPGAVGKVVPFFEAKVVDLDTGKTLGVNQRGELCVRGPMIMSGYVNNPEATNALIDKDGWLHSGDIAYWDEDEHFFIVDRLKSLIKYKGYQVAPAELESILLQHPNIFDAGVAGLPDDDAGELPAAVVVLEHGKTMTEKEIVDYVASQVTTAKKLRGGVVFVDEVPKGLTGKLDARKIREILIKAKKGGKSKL

Cc1cc(-c2ccccc2)nnc1NCCN1CCOCC1
inactive: outcome [1] | outcome [2] | outcome [3] | Potency [4] | outcome [5] | Potency [6] | outcome [7] | outcome [8] | Potency [9] | Potency [10] | outcome [11] | outcome [12] | outcome [13] | outcome [14] | outcome [15]

C=CCCCC
inactive: outcome [1] | outcome [2] | outcome [3] | Potency [4] | outcome [5] | Potency [6] | outcome [7] | outcome [8] | Potency [9] | Potency [10] | outcome [11] | outcome [13] | outcome [16] | outcome [15]

c1ccc2cnccc2c1
inactive: outcome [1] | outcome [2] | outcome [3] | Potency [4] | outcome [5] | Potency [6] | outcome [7] | outcome [8] | Potency [9] | Potency [10] | outcome [11] | outcome [13] | outcome [16] | outcome [14] | Potency [17] | activity change, positive = activation [18] 7.4% | outcome [15]

[O-][n+]1cccc(/C(Cl)=N/OC[C@@H](O)CN2CCCCC2)c1
inactive: outcome [1] | outcome [2] | outcome [3] | Potency [4] | outcome [5] | Potency [6] | outcome [7] | outcome [8] | Potency [9] | Potency [10] | outcome [11] | outcome [13] | outcome [16] | outcome [14] | outcome [15]

O=C1NC(c2ccccc2)(c2ccccc2)C(=O)N1COP(=O)(O)O
inactive: outcome [1] | outcome [2] | outcome [3] | Potency [4] | outcome [5] | Potency [6] | outcome [7] | outcome [8] | Potency [9] | Potency [10] | outcome [19] | outcome [12] | outcome [13] | outcome [16] | outcome [14] | outcome [15]

COc1nc(N)nc2nc[nH]c12
inactive: outcome [1] | outcome [2] | outcome [3] | Potency [4] | outcome [5] | Potency [6] | outcome [7] | outcome [8] | Potency [9] | Potency [10] | outcome [11] | outcome [12] | outcome [13] | outcome [16] | outcome [14] | Potency [17] | activity change, positive = activation [18] 0.367% | outcome [15]

COc1c2occc2c(OC)c2c(=O)cc(C)oc12
inactive: outcome [1] | outcome [2] | outcome [3] | Potency [4] | outcome [5] | Potency [6] | outcome [7] | outcome [8] | outcome [11] | outcome [19] | outcome [12] | outcome [13] | outcome [14] | outcome [15]
active: Potency [10] 13.3 µM

O=C(Cn1ccnc1[N+](=O)[O-])NCc1ccccc1
inactive: outcome [1] | outcome [2] | outcome [3] | Potency [4] | outcome [5] | Potency [6] | outcome [7] | outcome [8] | Potency [10] | outcome [12] | outcome [13] | outcome [16] | outcome [14] | outcome [15]

Cc1ccc(C(C)NC(=O)[C@@H](NC(=O)OC(C)C)C(C)C)cc1 (stereo partly specified)
inactive: outcome [1] | outcome [2] | outcome [3] | Potency [4] | outcome [5] | Potency [6] | outcome [7] | outcome [8] | Potency [9] | Potency [10] | outcome [19] | outcome [12] | outcome [13] | outcome [16] | outcome [15]

COc1cc(/C=C/C(N)=O)cc(OC)c1OC
inactive: outcome [1] | outcome [2] | outcome [3] | Potency [4] | outcome [5] | Potency [6] | outcome [7] | outcome [8] | Potency [10] | outcome [11] | outcome [12] | outcome [13] | outcome [16] | outcome [14] | outcome [15]

CC1OCCC1=O (stereo unspecified)
inactive: outcome [1] | outcome [2] | outcome [3] | Potency [4] | outcome [5] | Potency [6] | outcome [7] | outcome [8] | Potency [10] | outcome [19] | outcome [12] | outcome [13] | outcome [16] | outcome [14] | outcome [15]

CC(=O)C1C(=O)C=C(C)OC1=O (stereo unspecified)
inactive: outcome [1] | outcome [2] | outcome [3] | Potency [4] | outcome [5] | Potency [6] | outcome [7] | outcome [8] | Potency [10] | outcome [11] | outcome [19] | outcome [13] | outcome [16] | outcome [14] | outcome [15]

OCCN1CCOCC1
inactive: outcome [1] | outcome [2] | outcome [3] | Potency [4] | outcome [5] | Potency [6] | outcome [7] | outcome [8] | Potency [9] | Potency [10] | outcome [13] | outcome [16] | outcome [15]

Cc1ncc([N+](=O)[O-])n1CC(C)O (stereo unspecified)
inactive: outcome [1] | outcome [2] | outcome [3] | Potency [4] | outcome [5] | Potency [6] | outcome [7] | outcome [8] | Potency [10] | outcome [11] | outcome [12] | outcome [13] | outcome [16] | outcome [14] | outcome [15]

CC(=O)CC(=O)OC(C)(C)C
inactive: outcome [1] | outcome [2] | outcome [3] | Potency [4] | outcome [5] | Potency [6] | outcome [7] | outcome [8] | Potency [10] | outcome [19] | outcome [13] | outcome [16] | outcome [14] | outcome [15]
